According to PubChem BioAssay (NCATS):
Values joined by “and” are separate entries in the source; they are usually repeats but may differ in a detail not shown here. Identical values can stand only once. Inconclusive results are not listed. Where a call stands in place of a potency, no number is given. Some compounds were tested as several samples or in several runs, with calls that do not always agree. Active and inactive are the calls of the source. Unless noted, calls come from the whole dose curve; as a rule, active = well fitted curve in the direction sought with a large enough effect; inconclusive = small, poorly fitted or top-dose-only effect, or another doubt; inactive = no such curve, though single readings can be large; an effect the other way counts as inactive or inconclusive.

What was measured:
[1] = P-glycoprotein substrates identified in KB-3-1 adenocarcinoma cell line, qHTS therapeutic library screen (AID 1346986); note: nearly all actives have a fitted effect of over 60% in size;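 note: potency is the fitted concentration of half-maximal effect; potency is for cytotoxicity meaning loss of cell viability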
In short: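 72 h cell-killing screen, 500 cells/well, CellTiter-Glo luminescence. Paired lines KB-3-1/KB-8-5-11; P-gp dependence checked by tariquidar co-treatment and HEK-293 MDR-19 versus empty-vector cells.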

[2] = P-glycoprotein substrates identified in KB-8-5-11 adenocarcinoma cell line, qHTS therapeutic library screen (AID 1346987); note: nearly all actives have a fitted effect of over 65% in size; note: potency is the fitted concentration of half-maximal effect
In short: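 Compounds are pinned in dose-response onto KB-8-5-11 cells (500 cells/well, colchicine-free medium) and left 72 h at 37 degree C. CellTiter-Glo luminescence then yields AC50 values.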

[3] = NS1 protein of Zika virus - qHTS assay to identify small molecule inhibitors in human HEK 293 cells (AID 1347053); note: nearly all actives have a fitted effect of over 55% in size; note: potency is the fitted concentration of half-maximal effect
In short: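 Readout was TR-FRET using paired anti-NS1 antibodies after 24 h infection of HEK 293 cells with ZIKV MR766 (MOI = 0.5). Compound preceded virus by 1 h; reduced signal reflects lower NS1 expression.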

[4] = qHTS for Inhibitors of the Functional Ribonucleoprotein Complex (vRNP) of Lassa (LASV) Arenavirus: LASV Primary Screen - GLuc reporter signal (AID 1347082; calls by dose curve; tested in HEK293 reporter line; note: series mostly up to about 57 µM; nearly all actives have a fitted effect of over 60% in size)
[5] = qHTS for Inhibitors of the Functional Ribonucleoprotein Complex (vRNP) of Lassa (LASV) Arenavirus: Viability assay - alamar blue signal for LASV Primary Screen (AID 1347083; calls by dose curve; tested in HEK293 reporter line; note: nearly all actives have a fitted effect of over 80% in size; note: potency is the fitted concentration of half-maximal effect)
[6] = qHTS for Inhibitors of the Functional Ribonucleoprotein Complex (vRNP) of Lymphocytic Choriomeningitis Arenaviruses (LCMV): Viability assay - alamar blue signal for LCMV Primary Screen (AID 1347085; calls by dose curve; tested in HEK293 reporter line; note: nearly all actives have a fitted effect of over 80% in size; note: potency is the fitted concentration of half-maximal effect)
[7] = target: Nucleoprotein (Lymphocytic choriomeningitis virus (strain Armstrong)) (UniProt P09992); test: qHTS for Inhibitors of the Functional Ribonucleoprotein Complex (vRNP) of Lymphocytic Choriomeningitis Arenaviruses (LCMV): LCMV Primary Screen - GLuc reporter signal (AID 1347086; calls by dose curve; note: nearly all actives have a fitted effect of over 70% in size; note: potency is the fitted concentration of half-maximal effect)
Sequence of Nucleoprotein (Lymphocytic choriomeningitis virus (strain Armstrong)) (P09992 whole entry, looked up): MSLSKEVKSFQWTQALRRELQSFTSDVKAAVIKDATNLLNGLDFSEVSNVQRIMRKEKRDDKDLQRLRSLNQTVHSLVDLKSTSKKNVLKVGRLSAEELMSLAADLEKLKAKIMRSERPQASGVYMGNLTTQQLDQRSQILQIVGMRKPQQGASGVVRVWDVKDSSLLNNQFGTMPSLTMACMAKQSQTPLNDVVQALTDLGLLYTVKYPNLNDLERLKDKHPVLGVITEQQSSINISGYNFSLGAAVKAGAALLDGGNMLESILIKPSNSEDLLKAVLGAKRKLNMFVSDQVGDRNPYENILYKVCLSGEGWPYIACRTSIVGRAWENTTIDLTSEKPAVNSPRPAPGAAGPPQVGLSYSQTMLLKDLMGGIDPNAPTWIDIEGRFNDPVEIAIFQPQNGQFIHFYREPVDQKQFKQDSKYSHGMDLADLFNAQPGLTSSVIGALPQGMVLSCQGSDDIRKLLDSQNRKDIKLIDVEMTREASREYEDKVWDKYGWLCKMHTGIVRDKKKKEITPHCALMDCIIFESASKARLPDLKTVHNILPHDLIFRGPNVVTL

[8] = qHTS of pediatric cancer cell lines to identify multiple opportunities for drug repurposing: Primary screen for TC32 cells (AID 1347089); note: nearly all actives have a fitted effect of over 60% in size; note: potency is the fitted concentration of half-maximal effect
In short: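 qHTS, TC32, 48 h drug treatment, CellTiter-Glo luminescence as a proxy for metabolically active cells; primary top concentration 46 µM (MIPE 11-pt, NPC 8-pt); confirmatory 11-pt.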

[9] = qHTS of pediatric cancer cell lines to identify multiple opportunities for drug repurposing: Primary screen for SJ-GBM2 cells (AID 1347091); note: potency is the fitted concentration of half-maximal effect
In short: (§1)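 Eight- or eleven-point concentration series, 48 h treatment at 37 degrees C in growth media; readout CellTiter-Glo luminescence. Potency and efficacy were taken from the concentration-response curves.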

[10] = qHTS of pediatric cancer cell lines to identify multiple opportunities for drug repurposing: Primary screen for BT-37 cells (AID 1347094); note: potency is the fitted concentration of half-maximal effect
In short: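 Cells seeded at 500-1,000 cells/well in growth media, rested 5 hours at 37 degrees C, 5% CO2, then dosed; MIPE compounds at 11-point (from 0.78 nM) and NPC at 8-point (from 0.59 nM) final concentrations. Viability by CellTiter-Glo luminescence after 48 hours.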

[11] = qHTS of pediatric cancer cell lines to identify multiple opportunities for drug repurposing: Primary screen for DAOY cells (AID 1347090); note: nearly all actives have a fitted effect of over 55% in size; note: potency is the fitted concentration of half-maximal effect
In short: as §1

[12] = qHTS of pediatric cancer cell lines to identify multiple opportunities for drug repurposing: Primary screen for A673 cells (AID 1347092); note: nearly all actives have a fitted effect of over 45% in size; note: potency is the fitted concentration of half-maximal effect
In short: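 Luminescence from CellTiter-Glo, taken after 15 min at room temperature, served as the proxy for metabolically active cells following 48 h treatment. Both potency and efficacy were taken from curves fitted to the titration data.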

[13] = qHTS of pediatric cancer cell lines to identify multiple opportunities for drug repurposing: Primary screen for SK-N-MC cells (AID 1347093); note: potency is the fitted concentration of half-maximal effect
In short: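 Metabolically active cells were quantified by ATP-dependent luminescence (CellTiter-Glo, 15 min at room temperature) following 48 h treatment. Cells had been plated at 500-1,000 per well and settled for 5 h beforehand.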

[14] = Natriuretic polypeptide receptor (hNpr1) antagonism - Pilot counterscreen GloSensor control cell line (AID 1347045; calls by dose curve; note: potency is the fitted concentration of half-maximal effect)
In short: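 Control counterscreen: luciferase cGMP-biosensor HEK293 cells (no Npr1) received compound for 30 min at room temperature after GloSensor substrate loading. Luminescence was measured before and 20 min after soluble guanylyl cyclase activation by 50 uM nitroprusside.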

[15] = target: Atrial natriuretic peptide receptor 1 (Homo sapiens) (UniProt P16066); test: Natriuretic polypeptide receptor (hNpr1) antagonism - Pilot screen (AID 1347049; calls by dose curve;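 note: HEK293 cells with hNpr1 and GloSensor cGMP luciferase stimulated by 0.1 nM hNppA; agonist-evoked cGMP luminescence read 20 min after hNppA addition; series mostly up to about 58 µM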)
Sequence of Atrial natriuretic peptide receptor 1 (Homo sapiens) (P16066 whole entry, looked up): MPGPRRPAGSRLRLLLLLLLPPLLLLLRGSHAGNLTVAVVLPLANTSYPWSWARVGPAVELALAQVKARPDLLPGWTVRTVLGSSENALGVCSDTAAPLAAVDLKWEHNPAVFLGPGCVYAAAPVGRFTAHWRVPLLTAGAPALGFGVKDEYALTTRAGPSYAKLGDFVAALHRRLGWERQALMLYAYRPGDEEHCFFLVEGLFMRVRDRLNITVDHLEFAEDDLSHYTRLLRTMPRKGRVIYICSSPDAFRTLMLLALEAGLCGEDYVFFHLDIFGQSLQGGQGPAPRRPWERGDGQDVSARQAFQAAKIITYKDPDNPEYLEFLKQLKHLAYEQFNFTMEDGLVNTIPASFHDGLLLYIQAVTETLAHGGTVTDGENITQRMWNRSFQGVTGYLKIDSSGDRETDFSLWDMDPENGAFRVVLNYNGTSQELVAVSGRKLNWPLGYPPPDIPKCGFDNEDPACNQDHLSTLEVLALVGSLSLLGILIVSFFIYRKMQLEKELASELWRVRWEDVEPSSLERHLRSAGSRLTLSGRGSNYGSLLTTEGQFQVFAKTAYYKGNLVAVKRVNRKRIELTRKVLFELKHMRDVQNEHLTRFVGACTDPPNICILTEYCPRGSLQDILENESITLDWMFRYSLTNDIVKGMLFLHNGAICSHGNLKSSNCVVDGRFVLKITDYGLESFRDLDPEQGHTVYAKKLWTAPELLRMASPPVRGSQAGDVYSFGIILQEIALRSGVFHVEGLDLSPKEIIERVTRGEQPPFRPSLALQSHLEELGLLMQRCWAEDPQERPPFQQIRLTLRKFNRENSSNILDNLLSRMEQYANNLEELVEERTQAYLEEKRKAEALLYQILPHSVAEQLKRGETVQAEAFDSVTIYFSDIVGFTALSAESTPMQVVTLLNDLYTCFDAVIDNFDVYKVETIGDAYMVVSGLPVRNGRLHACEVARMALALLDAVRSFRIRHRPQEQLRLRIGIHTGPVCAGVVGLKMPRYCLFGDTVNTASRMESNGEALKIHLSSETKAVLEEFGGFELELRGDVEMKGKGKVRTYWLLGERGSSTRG
In short: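 Cells expressing receptor plus cGMP biosensor are seeded and incubated overnight at 37C, then loaded with GloSensor reagent (2% final) at room temperature for 2 h. Library compounds go on for 30 min. A pre-read precedes agonist (hNppA, 0.1 nM final) and a 20-min readout.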

[16] = target: Atrial natriuretic peptide receptor 2 (Homo sapiens) (UniProt P20594); test: Natriuretic polypeptide receptor (hNpr2) antagonism - Pilot subtype selectivity assay (AID 1347050; calls by dose curve)
Sequence of Atrial natriuretic peptide receptor 2 (Homo sapiens) (P20594 whole entry, looked up): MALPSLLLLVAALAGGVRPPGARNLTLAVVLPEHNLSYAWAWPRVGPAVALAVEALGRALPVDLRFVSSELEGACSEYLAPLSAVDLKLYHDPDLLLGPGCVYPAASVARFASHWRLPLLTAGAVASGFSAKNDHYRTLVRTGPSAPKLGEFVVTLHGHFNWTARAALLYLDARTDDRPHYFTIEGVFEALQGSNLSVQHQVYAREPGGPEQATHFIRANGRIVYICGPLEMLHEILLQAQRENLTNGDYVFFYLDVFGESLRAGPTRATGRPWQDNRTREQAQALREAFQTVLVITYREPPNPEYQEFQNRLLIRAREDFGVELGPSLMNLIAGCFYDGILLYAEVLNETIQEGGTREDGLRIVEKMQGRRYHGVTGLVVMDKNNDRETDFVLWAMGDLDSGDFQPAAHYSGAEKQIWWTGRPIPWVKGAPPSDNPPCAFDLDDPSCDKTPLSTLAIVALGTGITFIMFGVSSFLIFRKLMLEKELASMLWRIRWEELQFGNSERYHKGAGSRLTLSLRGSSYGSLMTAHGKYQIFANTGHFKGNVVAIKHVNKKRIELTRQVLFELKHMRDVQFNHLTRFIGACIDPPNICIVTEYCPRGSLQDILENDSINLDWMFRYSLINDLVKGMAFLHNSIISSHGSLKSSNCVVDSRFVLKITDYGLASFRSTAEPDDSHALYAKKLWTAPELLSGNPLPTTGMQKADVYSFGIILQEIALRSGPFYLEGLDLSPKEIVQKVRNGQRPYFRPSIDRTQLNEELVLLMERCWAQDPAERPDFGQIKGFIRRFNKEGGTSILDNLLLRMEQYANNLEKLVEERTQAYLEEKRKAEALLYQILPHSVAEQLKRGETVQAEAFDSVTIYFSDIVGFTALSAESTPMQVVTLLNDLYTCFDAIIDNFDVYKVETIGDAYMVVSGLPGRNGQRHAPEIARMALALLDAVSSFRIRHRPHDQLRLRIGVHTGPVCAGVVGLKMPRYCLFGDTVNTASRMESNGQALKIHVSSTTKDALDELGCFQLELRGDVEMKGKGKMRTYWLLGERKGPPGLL
In short: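 Read-out: GloSensor luminescence (CCD imager), baseline vs post-stimulation. HEK293 cells expressing hNpr2; compounds pre-incubated 30-50 min at ambient temperature; hNppC 1 nM final, 20 min.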

[17] = target: T1, Tyrosine-protein phosphatase non-receptor type substrate 1 (Homo sapiens) + Leukocyte surface antigen CD47 (Homo sapiens) (UniProt P78324+Q08722); test: CD47-SIRPalpha protein protein interaction - Alpha assay qHTS validation (AID 1347059);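 note: bead proximity luminescence from CD47 binding SIRPalpha after compound preincubation with SIRPalpha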
T1 sequence (P78324 whole entry, looked up, the tested form may be a part): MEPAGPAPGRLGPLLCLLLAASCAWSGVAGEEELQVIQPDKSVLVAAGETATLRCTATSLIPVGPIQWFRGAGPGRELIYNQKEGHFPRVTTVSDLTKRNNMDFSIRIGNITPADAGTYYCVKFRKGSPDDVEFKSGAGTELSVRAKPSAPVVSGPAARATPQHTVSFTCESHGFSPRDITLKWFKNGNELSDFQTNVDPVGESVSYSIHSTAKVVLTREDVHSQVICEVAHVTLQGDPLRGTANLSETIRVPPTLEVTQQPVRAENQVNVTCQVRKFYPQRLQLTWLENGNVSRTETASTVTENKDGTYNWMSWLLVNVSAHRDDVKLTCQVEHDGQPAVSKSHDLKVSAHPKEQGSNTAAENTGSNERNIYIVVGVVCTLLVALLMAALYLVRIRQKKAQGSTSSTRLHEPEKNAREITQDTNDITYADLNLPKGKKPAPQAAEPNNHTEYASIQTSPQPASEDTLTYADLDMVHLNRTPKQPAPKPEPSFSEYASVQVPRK
T1 sequence (Q08722 whole entry, looked up, the tested form may be a part): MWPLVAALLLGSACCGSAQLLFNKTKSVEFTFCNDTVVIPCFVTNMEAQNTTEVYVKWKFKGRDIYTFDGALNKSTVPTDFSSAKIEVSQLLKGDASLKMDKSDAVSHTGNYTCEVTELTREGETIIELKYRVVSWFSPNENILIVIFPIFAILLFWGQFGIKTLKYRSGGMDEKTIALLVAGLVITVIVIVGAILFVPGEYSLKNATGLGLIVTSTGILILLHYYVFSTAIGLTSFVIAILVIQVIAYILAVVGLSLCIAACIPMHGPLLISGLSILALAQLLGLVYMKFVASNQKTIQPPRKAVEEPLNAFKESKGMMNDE
In short: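 In PBS (pH 7.4) with 0.05% IGEPAL CA-630, compound is preincubated with biotin-Avi-SIRPalpha ectodomain before His-CD47 ectodomain and affinity beads are added. Light-protected room-temperature incubations; AlphaScreen readout.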

[18] = target: Parathyroid hormone/parathyroid hormone-related peptide receptor (Homo sapiens) (UniProt Q03431); test: qHTS for PTHR1 Agonists: Optimization Screen against the NCGC LOPAC library (AID 1347079);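 note: GloSensor cAMP luminescence in HEK-293 GP2 cells expressing human PTHR1 with IBMX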
Sequence of Parathyroid hormone/parathyroid hormone-related peptide receptor (Homo sapiens) (Q03431 whole entry, looked up): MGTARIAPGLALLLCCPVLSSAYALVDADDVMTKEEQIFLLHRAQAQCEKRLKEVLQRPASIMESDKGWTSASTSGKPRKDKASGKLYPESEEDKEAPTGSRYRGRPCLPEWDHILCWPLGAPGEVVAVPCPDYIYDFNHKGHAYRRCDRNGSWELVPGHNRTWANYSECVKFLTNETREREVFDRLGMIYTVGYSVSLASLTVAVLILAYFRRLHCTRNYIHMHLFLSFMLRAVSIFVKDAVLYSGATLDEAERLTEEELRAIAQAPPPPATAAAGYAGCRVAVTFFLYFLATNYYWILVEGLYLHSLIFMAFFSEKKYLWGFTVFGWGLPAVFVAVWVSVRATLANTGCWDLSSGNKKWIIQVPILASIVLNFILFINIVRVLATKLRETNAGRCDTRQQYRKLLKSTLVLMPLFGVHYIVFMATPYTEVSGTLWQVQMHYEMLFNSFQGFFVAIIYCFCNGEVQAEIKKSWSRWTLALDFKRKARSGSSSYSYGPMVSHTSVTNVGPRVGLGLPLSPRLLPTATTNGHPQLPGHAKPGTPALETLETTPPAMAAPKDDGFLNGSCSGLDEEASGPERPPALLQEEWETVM
In short: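 HEK-293 GP2 cells, PTHR1 + GloSensor cAMP; 3000 cells/well, o/n. Luciferin + IBMX 0.5mM each (stock), 1 hr 37C. Cpd titration, 1 hr 37C. Lum after 15 min RT. Ctrl M-PTH(1-15) top 10uM.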

[19] = target: T1, Tyrosine-protein phosphatase non-receptor type substrate 1 (Homo sapiens) + Leukocyte surface antigen CD47 (Homo sapiens); test: CD47-SIRPalpha protein protein interaction - HTRF assay qHTS validation (AID 1347058; active = well fitted curve in the direction sought with a large enough effect in the signal ratio, not every such curve was filed as active; the % refers to the signal ratio; note: series mostly up to about 38 µM)
In short: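 Soluble extracellular domains (6His-CD47, Avi-tag-biotinylated SIRPalpha) in PBS pH 7.4 with 0.05% IGEPAL CA-630. Compounds were preincubated 30 min at RT with CD47 and anti-His-Eu, then SIRPalpha and SAV-XL665 were added. TR-FRET 665/615 ratio.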

[20] = target: T1, Tyrosine-protein phosphatase non-receptor type substrate 1 (Homo sapiens) + Leukocyte surface antigen CD47 (Homo sapiens); test: CD47-SIRPalpha protein protein interaction - LANCE assay qHTS validation (AID 1347057; active = well fitted curve in the direction sought with a large enough effect in the signal ratio, with a control signal flat, not every such curve was filed as active; the % refers to the signal ratio; note: series mostly up to about 38 µM)
In short: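 Inhibition of soluble CD47/SIRPalpha ectodomain association by titrated compounds, measured as 665/615 nm time-resolved FRET ratio after sequential 30 min room-temperature incubations.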

SMILES | Potency [1] | Potency [2] | Potency [3] | Potency [4] | Potency [5] | Potency [6] | Potency [7] | Potency [8] | Potency [9] | Potency [10] | Potency [11] | Potency [12] | Potency [13] | Potency [14] | Potency [15] | Potency [16] | Potency [17] | outcome [18] | outcome [19] | outcome [20]
CCc1c(C(=O)C(N)=O)c2c(OCC(=O)O)cccc2n1Cc1ccccc1 | inactive | inactive | inactive | inactive | inactive | inactive | inactive | inactive | inactive | inactive | – | – | – | – | – | – | – | – | – | –
O=C(NCC1CCOCC1)c1cnc(Nc2ccc(Cl)cc2Cl)nc1C(F)(F)F | inactive | inactive | inactive | inactive | inactive | inactive | inactive | inactive | – | – | 18.7 µM (active) | 18.7 µM (active) | 3.32 µM (active) | – | – | – | – | – | – | –
CC[C@@H](C(N)=O)N1CCCC1=O | – | inactive | inactive | – | – | inactive | inactive | inactive | – | inactive | inactive | – | 26.4 µM (active) | inactive | inactive | inactive | inactive | inactive | – | –
c1ccc(CCCN2CCN(CCOC(c3ccccc3)c3ccccc3)CC2)cc1 | – | 18.7 µM (active) | inactive | inactive | inactive | inactive | inactive | inactive | – | 24.3 µM (active) | 29.6 µM (active) | 23.5 µM (active) | – | 26.1 µM (active) | inactive | inactive | inactive | inactive | inactive | –
CC[C@@]1(O)C(=O)OCc2c1cc1n(c2=O)Cc2cc3ccccc3nc2-1 | – | 0.332 µM (active) | 11.8 nM (active) and inactive | inactive | 193 nM (active) and 199 nM (active) | – | inactive | 0.0262 µM (active) | – | 0.0137 µM (active) | – | 0.0235 µM (active) | 0.0074 µM (active) | inactive | inactive | inactive | inactive | inactive | – | –
c1ccc2c(CN3CCNCC3)cccc2c1 | inactive | inactive | inactive | inactive | inactive | inactive | inactive | inactive | inactive | inactive | inactive | inactive | 29.6 µM (active) | – | – | – | – | – | – | –
CN1CCN(c2ccc([N+](=O)[O-])c3no[n+]([O-])c23)CC1 | inactive | inactive | inactive | inactive | inactive | inactive | inactive | inactive | 23.5 µM (active) | – | – | 23.5 µM (active) | 18.7 µM (active) | – | – | – | – | – | – | –
O=C(O)C(Cl)Cl | inactive | inactive | inactive | inactive | inactive | inactive | inactive | inactive | inactive | inactive | inactive | inactive | inactive | – | – | – | – | – | – | –
C[N+](C)(C)CC(=O)O | – | inactive | inactive | inactive | inactive | inactive | inactive | – | – | – | – | – | – | – | – | – | inactive | – | – | –
S=C(NC1CCCCC1)N1CCC(c2cnc[nH]2)CC1 | – | inactive | inactive | inactive | inactive | inactive | inactive | – | – | – | – | – | – | – | inactive | inactive | inactive | inactive | – | –
CC(C)(C)[C@]1(O)C[C@@H]2OC(=O)C[C@@]23C(=O)O[C@@H]2OC(=O)[C@H](O)C213 (some centres not stated) | inactive | inactive | inactive | inactive | inactive | inactive | inactive | inactive | – | inactive | – | inactive | inactive | – | – | – | – | – | – | –
CC(=O)NCCc1c[nH]c2ccccc12 | inactive | inactive | inactive | inactive | inactive | inactive | inactive | – | – | – | – | – | – | inactive | inactive | inactive | inactive | inactive | – | –
CC1=NN=C(c2ccc(N)cc2)c2cc3c(cc2C1)OCO3 | inactive | inactive | inactive | inactive | inactive | inactive | inactive | inactive | inactive | inactive | inactive | inactive | inactive | inactive | inactive | inactive | inactive | inactive | – | inactive
CC(=O)N(C)c1cccc(-c2ccnc3c(C(=O)c4cccs4)cnn23)c1 | inactive | – | inactive | inactive | inactive | – | inactive | inactive | inactive | inactive | inactive | inactive | inactive | – | – | – | – | – | – | –
O=C(N[C@H]1CN2CCC1CC2)c1ccc(Cl)cc1 | inactive | inactive | inactive | inactive | – | inactive | inactive | inactive | inactive | – | 18.7 µM (active) | 5.9 µM (active) | 1.66 µM (active) | inactive | inactive | inactive | inactive | inactive | – | –
CC(C)(C)c1cc(C=C(C#N)C#N)cc(Br)c1O | 20.6 µM (active) | – | – | inactive | inactive | – | – | inactive | 2.64 µM (active) | – | – | – | – | – | – | – | – | – | – | –
CCNC(=O)CC1N=C(c2ccc(Cl)cc2)c2cc(OC)ccc2-n2c(C)nnc21 (configuration not stated) | inactive | inactive | inactive | – | 7.69 µM (active) | 1.53 µM (active) | 2.43 µM (active) | inactive | – | – | – | 2.96 µM (active) | 2.96 µM (active) | – | – | – | – | – | – | –
O=C1C=CC[C@@H]2[C@H]3CCCN4CCC[C@@H](CN12)[C@@H]34 | – | inactive | inactive | inactive | inactive | inactive | inactive | – | – | – | – | – | – | – | – | – | – | – | – | –
